The other results are listed elsewhere or left out. The hit rate among all sequences tested is not known here.
B1: HC2091 (peptide)
chain: CAVVCCSMSDAGNASASA
B2: HC919 (peptide)
chain: CALCECYDAGAGNASASA
B3: HC1179 (peptide)
chain: CAGHVKNGTMAGNASASA
B4: FS-3189 (peptide)
chain: CARIRRDANEAGNASASA
B5: FS-2929 (peptide)
chain: CARGARGVRVAGNASASA
B6: FS-2927 (peptide)
chain: CARFSKSADEAGNASASA
B7: FS-2951 (peptide)
chain: CARIKKDKKEAGNASASA
B8: FS-1899 (peptide)
chain: CARIRRDVRVAGNASASA
B9: FS-1956 (peptide)
chain: CARIRRGTDEAGNASASA
B10: HC843 (peptide)
chain: CAVALSTTGEAGNASASA
B11: HC2416 (peptide)
chain: CAEVPCHRPGAGNASASA
B12: HC441 (peptide)
chain: CATKVCGAPPAGNASASA
B13: FS-1964 (peptide)
chain: CARPRRFFPGAGNASASA
B14: FS-2503 (peptide)
chain: CARPRRRLGPAGNASASA
B15: FS-2502 (peptide)
chain: CARPRRGSLRAGNASASA
B16: FS-2059 (peptide)
chain: CARPRRSAGKAGNASASA
B17: FS-1863 (peptide)
chain: CARPRRSAHRAGNASASA
B18: FS-2359 (peptide)
chain: CARPRRGSHPAGNASASA
B19: FS-3200 (peptide)
chain: CARPRRSAPKAGNASASA
B20: HC2149 (peptide)
chain: CAYVVTSTWVAGNASASA
B21: HC698 (peptide)
chain: CANGVCWTVYAGNASASA
B22: HC1576 (peptide)
chain: CANIIMFAPTAGNASASA
B23: HC1627 (peptide)
chain: CAARGGRAAIAGNASASA
B24: FS-2194 (peptide)
chain: CARVCRSDNTAGNASASA
B25: FS-2098 (peptide)
chain: CARVGRSLPTAGNASASA
B26: FS-2263 (peptide)
chain: CARKGRVVIDAGNASASA
B27: FS-3117 (peptide)
chain: CARVGRSVTDAGNASASA
B28: HC572 (peptide)
chain: CALVGLMALTAGNASASA
B29: FS-2838 (peptide)
chain: CARVGRSSKQAGNASASA
B30: FS-2341 (peptide)
chain: CARKGRSEDIAGNASASA
B31: HC1993 (peptide)
chain: CARVCCSMSYAGNASASA
B32: FS-2620 (peptide)
chain: CARVPRDPSTAGNASASA
B33: HC1457 (peptide)
chain: CAMALYDVVTAGNASASA
B34: FS-2195 (peptide)
chain: CARVGRGVSIAGNASASA
B35: FS-2470 (peptide)
chain: CARVGRQVVTAGNASASA

Molecular target: furin, P09958
Sequence (P09958 whole entry): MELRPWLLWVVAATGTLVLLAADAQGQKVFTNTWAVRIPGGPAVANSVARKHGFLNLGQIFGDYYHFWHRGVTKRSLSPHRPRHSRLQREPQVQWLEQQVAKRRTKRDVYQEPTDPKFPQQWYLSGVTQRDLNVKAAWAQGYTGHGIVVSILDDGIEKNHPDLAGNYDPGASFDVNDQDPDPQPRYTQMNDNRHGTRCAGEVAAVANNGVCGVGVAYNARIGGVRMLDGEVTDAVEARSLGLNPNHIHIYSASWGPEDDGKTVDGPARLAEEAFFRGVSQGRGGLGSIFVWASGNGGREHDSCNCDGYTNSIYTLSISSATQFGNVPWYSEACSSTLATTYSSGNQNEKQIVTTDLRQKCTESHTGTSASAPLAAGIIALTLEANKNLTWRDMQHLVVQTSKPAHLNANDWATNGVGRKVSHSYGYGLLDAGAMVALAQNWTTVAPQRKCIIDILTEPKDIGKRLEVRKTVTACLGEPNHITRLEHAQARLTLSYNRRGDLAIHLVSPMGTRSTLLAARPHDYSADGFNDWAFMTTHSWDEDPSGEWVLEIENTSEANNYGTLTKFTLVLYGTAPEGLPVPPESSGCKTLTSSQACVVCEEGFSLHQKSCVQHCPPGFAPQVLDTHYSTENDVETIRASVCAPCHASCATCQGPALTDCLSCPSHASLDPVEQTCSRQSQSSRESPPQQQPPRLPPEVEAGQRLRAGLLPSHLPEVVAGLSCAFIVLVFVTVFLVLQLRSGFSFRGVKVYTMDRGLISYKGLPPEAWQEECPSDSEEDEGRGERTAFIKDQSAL
Assay: furin cleavage Z-score vs untreated control; higher = more cleavage, active = 3.5 or more, inactive = 1 or less, 8 variable residues between constant flanks
Procedure, shortened: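 Peptides 8 residues long, fused to a cDNA oligonucleotide, were fixed to magnetic beads by the N-terminus and exposed to purified furin. The 0.01 ml reactions contained 50 mM HEPES pH 7.5 with CaCl2 and NaCl at 1:10 enzyme:substrate and ran 7.5, 15 or 30 min. For the cleavage Z-score, log counts of sequenced released DNA were compared with furin-free reactions, lowess-adjusted and scaled by median absolute deviation.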

Sequence	furin cleavage Z-score (7.5 min)	furin cleavage Z-score (15 min)	furin cleavage Z-score (30 min)
B1	-0.81 (inactive)	0.345 (inactive)	-0.759 (inactive)
B2	-0.871 (inactive)	0.625 (inactive)	-1.3 (inactive)
B3	0.572 (inactive)	0.821 (inactive)	0.846 (inactive)
B4	13.3 (active)	13.5 (active)	9.85 (active)
B5	-0.658 (inactive)	-0.415 (inactive)	-0.385 (inactive)
B6	-0.221 (inactive)	-0.408 (inactive)	-0.912 (inactive)
B7	-1.75 (inactive)	-0.739 (inactive)	-0.88 (inactive)
B8	8.22 (active)	10.4 (active)	7.12 (active)
B9	12.4 (active)	12.2 (active)	8.37 (active)
B10	-1.85 (inactive)	-1.96 (inactive)	-0.758 (inactive)
B11	-0.244 (inactive)	-0.922 (inactive)	0.598 (inactive)
B12	0.138 (inactive)	0.123 (inactive)	-0.197 (inactive)
B13	-0.922 (inactive)	-0.718 (inactive)	-0.224 (inactive)
B14	0.585 (inactive)	1.48	1.2
B15	-1.01 (inactive)	-0.431 (inactive)	1.07
B16	6.62 (active)	6.92 (active)	6.48 (active)
B17	8.93 (active)	9.74 (active)	8.89 (active)
B18	0.189 (inactive)	1.65	2.41

Sequence	furin cleavage Z-score (7.5 min)	furin cleavage Z-score (15 min)	furin cleavage Z-score (30 min)
B19	8.12 (active)	8.75 (active)	6.05 (active)
B20	0.323 (inactive)	-0.464 (inactive)	-0.44 (inactive)
B21	-1.07 (inactive)	2.25	-1.18 (inactive)
B22	-0.25 (inactive)	-0.574 (inactive)	-0.569 (inactive)
B23	0.309 (inactive)	-1.06 (inactive)	0.234 (inactive)
B24	2.3	1.13	4.01 (active)
B25	8.92 (active)	10.2 (active)	8.81 (active)
B26	-1.41 (inactive)	-0.368 (inactive)	0.767 (inactive)
B27	9.08 (active)	9.86 (active)	8.63 (active)
B28	-0.292 (inactive)	-0.497 (inactive)	-0.985 (inactive)
B29	0.0354 (inactive)	0.533 (inactive)	2.07
B30	0.928 (inactive)	1.18	-0.197 (inactive)
B31	-1.56 (inactive)	0.796 (inactive)	0.275 (inactive)
B32	0.232 (inactive)	0.063 (inactive)	1.18
B33	-0.109 (inactive)	-0.594 (inactive)	1.06
B34	-0.488 (inactive)	-0.0472 (inactive)	2.09
B35	1.41	4.05 (active)	2.16
